# Laboratory results taken from PubChem BioAssay (NCATS).
# Records with an inconclusive call do not appear. Unmarked numbers belong to inactive results. Active and inactive are the calls of the source. Calls follow the shape of the dose curve; as a rule, active = well fitted inhibition curve with a large enough effect; inconclusive = small, poorly fitted or top-dose-only effect; inactive = flat fitted curve, though single readings scatter.
# Assay: qHTS to identify inhibitors of the type 1 interferon - major histocompatibility complex class I in skeletal muscle: primary screen against the NCATS Pharmaceutical Collection (AID 1347407)
# Conditions: human skeletal muscle cells, IFN-b-induced MHC-I HiBiT luminescence, 24 h; series mostly up to 45.9 µM; activity change, negative = inhibition: at the top concentration
# Summary of the method: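 Immortalized human myoblasts (C25cl48) with HiBiT knocked into endogenous HLA-B*08:01 were stimulated with 4 ng/ml IFN-beta and treated with compounds (8-point, 1:5, top 46 uM final) for 24 h at 37 C; HiBiT lytic luminescence read.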
# % is scaled to controls: 0 for no effect and ±100 for the full control effect; potency is read from the fitted curve at half-maximal effect.
SMILES,"activity change, negative = inhibition",Potency
CCCc1c2oc(C(=O)O)cc(=O)c2cc2c(=O)cc(C(=O)O)n(CC)c12,3.51%,
CC1(C)O[C@@H]2C[C@H]3[C@@H]4C[C@H](F)C5=CC(=O)C=C[C@]5(C)[C@@]4(F)[C@@H](O)C[C@]3(C)[C@]2(C(=O)CO)O1,-24.7%,
COC(=O)CCCCC(CCSS/C(CCO)=C(\C)N(C=O)Cc1cnc(C)nc1N)SC(C)=O (configuration not stated),-24.4%,
CN1CCCN=C1/C=C/c1cccs1,0.429%,
CC1(C)O[C@@H]2C[C@H]3[C@@H]4CCC5=CC(=O)C=C[C@]5(C)[C@@]4(F)[C@@H](O)C[C@]3(C)[C@]2(C(=O)CO)O1,-31%,
COC(=O)c1cc(Cl)ccc1NS(=O)(=O)C(F)(F)F,15.7%,
NS(=O)(=O)c1cc2c(cc1Cl)CN(C1CCCCC1)C2=O,0.598%,
COC(=O)c1cc(Cl)c(NC(C)=O)cc1OC,10.8%,
CCOC(=O)NNc1nncc2ccccc12,-3.98%,
CC[C@@]1(O)C(=O)OCc2c1cc1n(c2=O)Cc2c-1nc1ccccc1c2/C=N/OC(C)(C)C,,745 nM (active)
Oc1ccccc1-c1nnco1,-2.98%,
O=C(O)CCCC[P+](c1ccccc1)(c1ccccc1)c1ccccc1,-0.573%,
C[C@@]12CCC[C@H]1[C@@H]1CC[C@H]3C[C@@H](O)CC[C@]3(C)[C@H]1CC2,-1.34%,
CO/N=C(\C(=O)O)c1csc(NC(=O)CCl)n1,16.4%,
CC(=O)N(c1onc(C)c1C)S(=O)(=O)c1ccc(N)cc1,-6.52%,
CN1CC(=O)N2[C@H](c3ccc4c(c3)OCO4)c3[nH]c4ccccc4c3C[C@@H]2C1=O,-2.99%,
Oc1ccccc1,-11.8%,
CCOC(=O)C(=O)CCc1ccccc1,-18%,
CC(C)C(C)(C)C(C)(C)C(C)(C)S,15.7% [at 92.2 µM],

SMILES,"activity change, negative = inhibition",Potency
CCOC(=O)C(O)c1ccccc1 (configuration not stated),4.12%,
O=C1CCCc2c(O)cccc21,-0.282%,
CN1N=C(C(N)=O)CCC1=O,-1.18%,
COC(=O)/C=C\C(=O)OC,-0.378%,
CCCCCCOC(=O)NC(=N)c1ccc(NCc2nc3cc(C(=O)N(CCC(=O)OCC)c4ccccn4)ccc3n2C)cc1,7.68%,
CO/N=C(/C(=O)N[C@@H]1C(=O)N2C(C(=O)[O-])=C(C[n+]3ccn4ncccc43)CS[C@H]12)c1nsc(N)n1,-19.9%,
C[C@H]1C[C@H]2[C@@H]3CCC4=CC(=O)C=C[C@]4(C)[C@H]3C(=O)C[C@]2(C)[C@@]1(O)C(=O)CO,-5.87%,
CC(=O)/C=C/C=C1/C2CCC(C2)C1(C)C (configuration not stated),-9.74%,
CN1CC[C@H](c2c(O)cc(O)c3c(=O)cc(-c4ccccc4Cl)oc23)[C@H](O)C1,,210 nM (active)
O=c1[nH]c2ccccc2c(=O)n1CCCl,3.37%,
Cc1c(C)c2c(c(C)c1OC(=O)CCC(=O)OCCO)CC[C@@](C)(CCC[C@H](C)CCC[C@H](C)CCCC(C)C)O2,-12.5%,
COc1ccc(CCC(C)=O)cc1,-3.38%,
O=C(O)C(=O)Nc1cccc(-c2nn[nH]n2)c1,-0.622%,
Nc1cc(C(F)(F)F)ccc1S,-0.492%,
NCC(=O)O,0.398% [at 19 µM],
O=C(O)[C@H](O)[C@@H](O)[C@H](O[C@@H]1O[C@H](CO)[C@H](O)[C@H](O)[C@H]1O)[C@H](O)CO,0.321%,
CCN(CC)CC(=O)Nc1c(C)cccc1C(=O)OC,-0.24%,
CO[C@@]1(NC(=O)CSC[C@@H](N)C(=O)O)C(=O)N2C(C(=O)O)=C(CSc3nnnn3C)CS[C@@H]21,8.95%,
